Measurements published in PubChem BioAssay (Tox21).
Records with an inconclusive call do not appear. Active and inactive are the calls of the source. Unless noted, the call rests on the fitted dose curve; in most records, active means well fitted curve in the direction sought with a large enough effect in the repeat runs; inconclusive means weak or mixed curves; inactive means flat fitted curve, though single readings scatter.

Columns and labels:
[1] = qHTS assay to test for compound auto fluorescence at 460 nm (blue) in HEK293 cell free culture (AID 720681)
Method in brief: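 Test compounds were pinned into cell-free culture medium (DMEM with 10% FBS) and fluorescence was read directly at Ex/Em 405/460 nm. Signals were expressed as fluorescence equivalents of triamterene, with DMSO vehicle as control.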

[2] = qHTS assay to test for compound auto fluorescence at 535 nm (green) in HEK293 cell free culture (AID 720682)
Method in brief: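 Steps: dispense DMEM/10% FBS into empty wells; pin in compound or DMSO; measure fluorescence at 485/535 nm. Values are fluorescein equivalents.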

[3] = qHTS assay to test for compound auto fluorescence at 590 nm (red) in HEK293 cell free culture (AID 720683)
Method in brief: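 Tox21 10K library compounds were pinned into cell-free DMEM with 10% FBS and fluorescence was read at excitation 540 nm. Activity is expressed as Rose Bengal sodium equivalency.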

[4] = qHTS assay to test for compound auto fluorescence at 590 nm (red) in HepG2 cell free culture (AID 720684)
Method in brief: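 Ex 540 / Em 590 nm read of compound in cell-free MEM (10% FBS). Rose Bengal sodium reference.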

[5] = qHTS assay to test for compound auto fluorescence at 460 nm (blue) in HepG2 cell free culture (AID 720685)
Method in brief: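 Cell-free plates of MEM plus 10% FBS received 23 nL compound or DMSO vehicle; blue-channel (405/460 nm) intensity scored against triamterene as reference fluorophore.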

[6] = qHTS assay to test for compound auto fluorescence at 535 nm (green) in HepG2 cell free culture (AID 720686)
[7] = qHTS assay to test for compound auto fluorescence at 460 nm (blue) in HepG2 cells (AID 720687)
Method in brief: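 Cells (2,000/well in MEM with 10% FBS) attached overnight at 37 C, then were exposed to compound or DMSO for 1 hr at 37 C, 5% CO2. Fluorescence read at Ex/Em 405/460 nm, expressed as triamterene-equivalent signal.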

[8] = qHTS assay to test for compound auto fluorescence at 535 nm (green) in HEK293 cells (AID 720680)
[9] = molecular target: Glucocorticoid receptor (Homo sapiens) (UniProt P04150); test: qHTS assay to identify small molecule agonists of the glucocorticoid receptor (GR) signaling pathway (AID 720691; active means well fitted activation curve with a large enough effect in the signal ratio in the repeat runs, not every such curve was filed as active; the % refers to the signal ratio)
Method in brief: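 Compounds in DMSO, alongside positive controls, were added to GR-bla HeLa reporter cells and incubated 18 h at 37 C; GRE-driven beta-lactamase was detected by fluorescence after 2 h with FRET substrate at room temperature.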

[10] = molecular target: Glucocorticoid receptor (Homo sapiens) (UniProt P04150); test: qHTS assay to identify small molecule antagonists of the glucocorticoid receptor (GR) signaling pathway (AID 720692; active means well fitted inhibition curve with a large enough effect in the signal ratio in the repeat runs, not every such curve was filed as active; the % refers to the signal ratio)
Method in brief: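 In a 1536-well cell format, compounds were added 4 h after seeding GR-bla HeLa cells, together with dexamethasone at 5 nM final; reporter activity was measured by FRET-substrate fluorescence following 18 h at 37 C.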
On the % scale 0 is the no-effect control and ±100 the full control effect.

Chain of Glucocorticoid receptor (Homo sapiens) (P04150 whole entry, looked up): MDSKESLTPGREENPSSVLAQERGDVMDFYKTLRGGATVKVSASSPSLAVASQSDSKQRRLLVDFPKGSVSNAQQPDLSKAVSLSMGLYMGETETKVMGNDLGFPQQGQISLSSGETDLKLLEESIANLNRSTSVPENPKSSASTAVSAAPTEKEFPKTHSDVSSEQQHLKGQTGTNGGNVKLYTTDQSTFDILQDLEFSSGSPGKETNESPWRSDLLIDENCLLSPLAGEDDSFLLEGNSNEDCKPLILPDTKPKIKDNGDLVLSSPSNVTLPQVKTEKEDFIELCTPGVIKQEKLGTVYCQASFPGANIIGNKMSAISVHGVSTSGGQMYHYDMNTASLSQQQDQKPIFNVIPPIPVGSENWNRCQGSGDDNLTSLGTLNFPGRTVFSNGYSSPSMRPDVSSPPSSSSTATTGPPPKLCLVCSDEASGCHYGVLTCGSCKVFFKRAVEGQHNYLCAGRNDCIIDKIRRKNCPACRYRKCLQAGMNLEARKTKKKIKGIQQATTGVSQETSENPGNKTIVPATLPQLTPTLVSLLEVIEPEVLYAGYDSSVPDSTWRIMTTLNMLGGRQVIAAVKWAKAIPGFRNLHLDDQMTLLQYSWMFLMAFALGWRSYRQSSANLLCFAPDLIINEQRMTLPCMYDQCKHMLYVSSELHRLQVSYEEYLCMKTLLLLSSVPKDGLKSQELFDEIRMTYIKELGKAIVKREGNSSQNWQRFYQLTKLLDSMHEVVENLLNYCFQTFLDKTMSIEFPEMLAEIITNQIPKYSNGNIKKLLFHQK

BrC/C=C/CBr
inactive: fluorescence, % of fluorescent control [1] -0.0065% [at 18.6 µM] | activity change [2] 0.0973% [at 18.6 µM] | fluorescence, % of fluorescent control [3] -0.0344% [at 18.6 µM] | fluorescence, % of Rose Bengal [4] 0.0351% [at 18.6 µM] | fluorescence, % of fluorescent control [5] -0.08% [at 18.6 µM] | fluorescence, % of fluorescein control [6] -0.0214% [at 18.6 µM] | fluorescence, % of fluorescent control [7] 0.058% [at 18.6 µM]

Oc1ccccc1Cc1ccccc1O
inactive: outcome [8] | outcome [3] | outcome [4] | outcome [5] | outcome [6] | outcome [7] | Potency [9] | outcome [10]

FC(F)(F)c1ccc(Cl)cc1Cl
inactive: outcome [8] | outcome [2] | outcome [3] | outcome [4] | outcome [5] | outcome [6] | outcome [7] | Potency [9] | outcome [10]

O=C1c2ccccc2-c2ccccc21
inactive: outcome [8] | outcome [3] | outcome [4] | outcome [5] | outcome [6] | Potency [9]

CC(=O)Nc1ncc([N+](=O)[O-])s1
inactive: outcome [8] | outcome [3] | outcome [4] | outcome [5] | outcome [6] | outcome [7] | Potency [9]

c1ccc(CNc2ncnc3nc[nH]c23)cc1
inactive: outcome [8] | outcome [2] | outcome [3] | outcome [4] | outcome [5] | outcome [6] | outcome [7] | Potency [9]

CCCCCCCCCCC
inactive: outcome [8] | outcome [2] | outcome [3] | outcome [4] | outcome [5] | outcome [6] | Potency [9]

O=[Si]=O
inactive: outcome [8] | outcome [2] | outcome [3] | outcome [4] | outcome [5] | outcome [6] | outcome [7] | Potency [9]

C1=CCC(c2ccccc2)CC1 (stereo not drawn)
inactive: outcome [8] | outcome [2] | outcome [3] | outcome [4] | outcome [5] | outcome [6] | Potency [9]

CCCCOC(=O)C(=O)OCCCC
inactive: outcome [8] | outcome [2] | outcome [3] | outcome [4] | outcome [5] | outcome [6] | outcome [7] | Potency [9]

CCCCCC(=O)OCC
inactive: outcome [8] | outcome [3] | outcome [4] | outcome [5] | outcome [6] | outcome [7] | Potency [9]

C[Si]1(C)N[Si](C)(C)N[Si](C)(C)N1
inactive: outcome [1] | outcome [2] | outcome [3] | outcome [4] | outcome [5] | outcome [6] | outcome [7]

OC[C@@H](O)[C@H](O)[C@@H](O)[C@@H](O)CO
inactive: outcome [8] | outcome [2] | outcome [3] | outcome [4] | outcome [5] | outcome [6] | outcome [7]

Cc1cc(C)cc([N+](=O)[O-])c1
inactive: outcome [8] | outcome [2] | outcome [3] | outcome [4] | outcome [5] | outcome [6] | outcome [7] | Potency [9]

CC(=O)c1ccc2c(c1)CCCC2
inactive: outcome [8] | outcome [2] | outcome [3] | outcome [4] | outcome [5] | outcome [6] | outcome [7] | Potency [9] | outcome [10]

NC(=O)C1(N2CCCCC2)CCN(CCCC(=O)c2ccc(F)cc2)CC1
inactive: outcome [8] | outcome [2] | outcome [3] | outcome [4] | outcome [5] | outcome [6] | outcome [7] | Potency [9]

CC(C)(C)NCCO
inactive: outcome [8] | outcome [2] | outcome [3] | outcome [4] | outcome [5] | outcome [6] | Potency [9] | outcome [10]

O=C1OC(=O)c2ccccc21
inactive: outcome [8] | outcome [2] | outcome [3] | outcome [4] | outcome [5] | outcome [6] | outcome [7] | Potency [9]

CC(=O)N(CC(O)CO)c1c(I)c(C(=O)NCC(O)CO)c(I)c(C(=O)NCC(O)CO)c1I (stereo not drawn)
inactive: outcome [1] | outcome [2] | outcome [3] | outcome [4] | outcome [5] | outcome [6] | outcome [7]

COc1ccc(/C=N/NC(=O)c2ccncc2)cc1OC
inactive: outcome [8] | outcome [3] | outcome [4] | outcome [5] | outcome [6] | outcome [7] | Potency [9] | outcome [10]

Cc1ncc([N+](=O)[O-])n1CC(O)CCl (stereo not drawn)
inactive: fluorescence, % of fluorescein [8] -0.0185% [at 18.6 µM] | activity change [2] 0.017% [at 18.6 µM] | fluorescence, % of fluorescent control [3] -0.0564% [at 18.6 µM] | fluorescence, % of Rose Bengal [4] 0.0054% [at 18.6 µM] | fluorescence, % of fluorescent control [5] -0.0905% [at 18.6 µM] | fluorescence, % of fluorescein control [6] -0.0146% [at 18.6 µM] | fluorescence, % of fluorescent control [7] -0.0428% [at 18.6 µM] | Potency [9] | outcome [10]

COCCOCCOCCOC
inactive: outcome [1] | outcome [2] | outcome [3] | outcome [4] | outcome [5] | outcome [6] | outcome [7] | Potency [9] | outcome [10]

CCCCC[Si](OCC)(OCC)OCC
inactive: outcome [1] | outcome [2] | outcome [3] | outcome [4] | outcome [5] | outcome [6] | outcome [7] | Potency [9]
